Screen size: about 48,000 compounds; about 13,000 (27%) showed an effect of 50% or more. This is one part of the list.
System: Wolbachia pipientis
Test: Anti-Wolbachia Cell-Based Screen
Format: functional
Design: scale not given: in the data most compounds retested in dose-response had high values
Conditions: 5 µM

Structure (SMILES)	Percent Effect [%]
COc1cccc(-c2nc(CNC(C)Cn3cccn3)cs2)c1 (stereo unspecified)	12.67
OCCN(Cc1cccnc1)c1ccc(Br)cn1	-12.52
CC(C)c1nn(C)c(Cl)c1CNCc1cccnc1N(C)C.Cl	4.509
Cc1nc(CN2CCC(C(=O)O)(n3ccc(-c4ccco4)n3)CC2)co1	4.507
CCN(C(c1ccc(OC)cc1)c1cccnc1)S(C)(=O)=O (stereo unspecified)	3.822
Cc1nccn1CC1CCCN(C(=O)c2cnn(C)c2)C1 (stereo unspecified)	93.77
O=C(Nc1nncs1)N1CCCN(C2CCCC2)CC1	-1.803
CCN(CC)[C@@H]1CN(C(=O)c2ccnnc2)[C@@H]2CCCO[C@H]12.O=C(O)C(F)(F)F	-6.627
CN(C)[C@@H]1CCN(c2ncccn2)[C@H]1Cc1ccncc1.O=C(O)C(F)(F)F.O=C(O)C(F)(F)F	-8.933
Cc1ccsc1CN(C)CCc1scnc1C	3.291
Cn1cc(-c2ncnc3c2CCN(C(=O)N2CCOCC2)CC3)cn1	-0.924
Fc1ccc2[nH]c([C@H]3CCN(C4CCOCC4)C3)nc2c1	-0.03029
N#Cc1ccc(CCC(=O)N2CCC(CN3CCOCC3)CC2)cc1	91.48
COC1COC2(CCN(C(=O)c3ccccc3F)CC2)C1 (stereo unspecified)	91.89
Cc1noc(CN(C)C(=O)c2n[nH]c(N)c2-c2ccccc2)n1	101.7
Cc1cc(NC(=O)NCCc2cccs2)n(C)n1	-8.078
COc1cccc(OCc2nnc3n2N=C(C(C)(C)C)CS3)c1	-3.476
CC(CNC(=O)N1CCN(Cc2ccon2)CC1)Cc1cccs1 (stereo unspecified)	-18.64
O=C(NCCc1cccs1)[C@]12COC[C@H]1CN(C1CCOCC1)C2.O=C(O)C(F)(F)F	-30.21
Cc1cccc(CN2CCC3(CCC(CC(=O)N(C)C)CC3)CC2)n1.O=C(O)C(F)(F)F	-48.49
CN(CCc1ccccc1)C(=O)CN1C(=O)OC[C@@H]1c1ccccc1	-12.26
CN(Cc1ccoc1)C(=O)C1CCN(C(=O)C2CCCC2)CC1	-1.17

Structure (SMILES)	Percent Effect [%]
Cc1ccc(CNC(=O)NCc2ccco2)s1	117.2
CS(=O)(=O)c1ccc(NCc2ccccc2)cn1	-7.161
N#Cc1ccccc1OCCN1CCC(C(=O)N2CCOCC2)CC1	-3.937
CC(C)(C)OCC1CN(Cc2cccs2)S(=O)(=O)c2cnccc2O1 (stereo unspecified)	118.6
COC(=O)CCN1CCCC1c1ccccc1Cl (stereo unspecified)	-1.683
Cc1cc(=O)n(C)cc1NC(=O)Cc1cccc(F)c1	-4.709
Cc1n[nH]c(C)c1CN(C)C(C(=O)O)c1ccc2c(c1)OCO2 (stereo unspecified)	109.5
Cc1nc[nH]c1CN(Cc1ccccc1F)C1CC(C)(C)NC(C)(C)C1.O=C(O)CC(O)(CC(=O)O)C(=O)O	111.6
CCSc1cc(C(=O)N(C(C)C)C2CC2)ccn1	-12.03
O=C1CCCN1CC1CN(C(=O)CC2CCCC2)Cc2nccn2C1 (stereo unspecified)	-15.1
CCN1CCOC(CNCc2cnc(N(CC)CC)s2)C1 (stereo unspecified)	78.01
COc1c(C(=O)N2CCOCC2)cnc2c1c(C)nn2C	129.8
NC(=O)C1CCN(C(=O)CSC2CCCc3ccccc32)CC1 (stereo unspecified)	-6.301
Cc1nn(-c2ccccc2)c2nc(C(C)(C)CN3CCN(C)CC3)[nH]c12	102.6
Cc1cc(CNCC2(O)CCOCC2)ccc1Br	-3.743
CC(=O)N1CCC(Oc2cccc(C#N)c2)CC1	-7.429
Cn1cccc1C(=O)N[C@H]1CN(Cc2ccoc2)[C@@H]2CCCO[C@H]12.O=C(O)C(F)(F)F	107.4
Cn1c2ccc(F)cc2c2ncn(CCCN(CCO)CCO)c(=O)c21	122.3
CC(C)n1cnc2c1C(C(=O)NCCO)N(Cc1ccccc1)CC2.O=C(O)C(F)(F)F (stereo unspecified)	2.168
O=C1NCCCc2[nH]c(Cc3cccc(F)c3)nc21	-0.783
CN(Cc1cc(-c2cccnc2)no1)C(=O)[C@@H]1CSCN1C	-21.19
CC(NCc1cnc(C2CCC2)s1)c1cccc(-n2cccn2)c1 (stereo unspecified)	-14.57

Structure (SMILES)	Percent Effect [%]
CO[C@H]1CN(Cc2cc(Cn3cncn3)c(C)cc2C)CC[C@H]1N	13.4
O=C1N(c2cccc(Cl)c2)Cc2nc(=O)n(Cc3cccc(F)c3)n21	-1.382
CS(=O)(=O)N1CCN(C(=O)c2cccc(Cl)c2)CC2(CNC(=O)C2)C1 (stereo unspecified)	2.79
Nc1nccnc1C(=O)N(Cc1ccco1)CC1CCCO1 (stereo unspecified)	3.477
Cn1nc(Cn2ccnc2)c2c1CN(Cc1ccoc1)C2.O=C(O)C(F)(F)F.O=C(O)C(F)(F)F	-6.284
CN1CCOC(CNCCc2ccccn2)C1 (stereo unspecified)	-2.338
O=C(NC[C@H]1OC[C@@H](NC2CCC(F)(F)CC2)[C@@H]1O)c1cccs1	-23.1
COC(=O)C(NC(=O)c1ccc(N(C)C)nc1)c1ccccc1 (stereo unspecified)	15.6
CCc1nc(C2CCCN2C(=O)CCc2cccs2)no1 (stereo unspecified)	-2.964
Cc1ccc(-n2nnc(C(=O)Nc3cc(C)nn3C)c2C2CC2)cc1	-15.14
CC(C)(C)n1ncc(C(=O)NCCCC(N)=O)c1C(F)(F)F	6.459
Cc1nc(CN2CCOCC23CCN(c2ccc(C#N)cc2)CC3)cs1.O=C(O)C(F)(F)F	-24.99
Cc1nnc(N2C[C@@H]3CCCO[C@@H]3[C@H](N3CCCC3=O)C2)s1.O=C(O)C(F)(F)F	-2.907
O=c1[nH][nH]cc1-c1ccnc(NCCCN2CCOCC2)n1	116.9
COc1ccc(C(C)NC(=O)Cn2ccc(=O)n(C)c2=O)cc1F (stereo unspecified)	127.2
Cc1nc(C(C)C)sc1C(=O)N(C)Cc1nc(-c2ccccn2)no1	-7.076
c1cnc(N2CC3(CCN(C4CCOC4)CC3)c3ccccc32)nc1 (stereo unspecified)	13
Cc1ccccc1-c1noc(-c2ccc(NCC3COCCO3)nc2)n1 (stereo unspecified)	87.55
CCc1cc(C(=O)N2CCC(Nc3ccc(C)nn3)CC2)sc1C	-9.138
CC1c2ncc(COCC3CCOCC3)n2CCN1C(=O)c1ccoc1 (stereo unspecified)	2.746
CCNC(=O)COc1ccccc1N1CCCC(C)C1 (stereo unspecified)	-0.1998
CN(C)CCN1CCOCC2(CCN(Cc3ccc[nH]3)CC2)C1.O=C(O)C(F)(F)F.O=C(O)C(F)(F)F.O=C(O)C(F)(F)F	-10.04

Structure (SMILES)	Percent Effect [%]
Cc1nnc([C@@H]2C[C@H]3CN(C(=O)c4c(C)noc4C)C[C@H]3O2)[nH]1.O=C(O)C(F)(F)F	-14.34
CS(=O)(=O)N1CCc2[nH]cnc2C12CCN(C1CCOCC1)CC2	0.6109
COc1cccc(C2CCCN2Cc2nc3c(cnn3C)c(=O)[nH]2)c1 (stereo unspecified)	-3.209
Cc1noc([C@@H]2CC[C@@H]3[C@@H](CCN3c3nnc(C)s3)O2)n1.O=C(O)C(F)(F)F	108.3
COc1nc2c(cc1C(=O)NCc1nc(CSC)no1)CCC2	-10.56
Cc1cccc(C2CCCCN2C(=O)CCCS(C)(=O)=O)c1C (stereo unspecified)	-5.265
CCCc1cc(N2CCCC2Cn2cc(C)cn2)n2ncnc2n1 (stereo unspecified)	-1.643
COC(=O)CC(NC(=O)c1cccc(N2CCCC2=O)c1)C(=O)OC (stereo unspecified)	-7.194
CCS(=O)(=O)N1CCC(c2nnc(CN3CCCC3)n2C2CC2)CC1	-2.411
CNC(=O)CS(=O)(=O)C1CCN(S(=O)(=O)c2cccc(C(C)=O)c2)CC1	-4.98
O=C(c1ccccn1)N1CCCC(c2cc(C(F)F)n3ncnc3n2)C1 (stereo unspecified)	111.1
Cc1cc(C(=O)N2CCCC2)ccc1NCC(=O)N1CCOCC1	96.96
CCCc1ccc(CN2CCN(C(=O)N(C)C)[C@@H]3CS(=O)(=O)C[C@@H]32)o1	6.47
CCN(CC)C(=O)c1c(Cl)cnn1CC	102.5
CSc1ccc(NC(=O)NCc2nncn2C2CC2)cc1F	6.164
CCOC(=O)CNc1nc(C(C)(C)C)nc2c1cnn2C	2.145
O=C(C1SCCc2sccc21)N1CCC(O)CC1 (stereo unspecified)	-0.1428
O=C(NCc1cnc2n1CCN(CC1CCOCC1)C2)c1ccno1.O=C(O)C(F)(F)F	-43.24
Cc1cccc(CN2CCN(C(=O)c3cc(C4CC4)[nH]n3)CC2)c1	106.2
CC(=O)N1CCCn2c(nc(CNS(=O)(=O)C3CC3)cc2=O)C1	-2.795
Cc1cnccc1-c1cnn(CCNC(=O)C(C)(C)C)c1C1CC1.Cl	128.5
CCN(CCNC(=O)c1ccccc1Br)C1CC1	-1.027

Structure (SMILES)	Percent Effect [%]
Cc1nn2c(NCC(=O)NC3CC3)cc(-c3ccccc3)nc2c1C	7.066
COc1ccnc(N2CCN(C(=O)c3cc(C4CC4)[nH]n3)CC2)n1	-20.97
CN1CCCN(C(=O)c2cnc(C(C)(C)C)nc2O)CC1	-12.59
Cc1cnn(C2CCCN(C(=O)c3sccc3-n3cnnn3)C2)c1 (stereo unspecified)	-13.25
CS(=O)(=O)N1CCCC12CCCN(S(=O)(=O)c1ccc(F)cc1)C2 (stereo unspecified)	-4.23
NC(=O)C1CN(C(=O)Nc2cc(Cl)cc(Cl)c2)CCO1 (stereo unspecified)	-5.843
CCN1CCOCC2(CCCN(C(=O)c3ccccc3F)C2)C1.O=C(O)C(F)(F)F (stereo unspecified)	106.1
O=C(Nc1cccc(C(F)F)c1)N[C@@H]1C=C[C@H](CO)C1	-9.569
CC(=O)N1CCCN(C(=O)NCc2cc[nH]n2)CC1	-2.345
COCCN(C)CC1CCCN1S(=O)(=O)c1cc(C)oc1C (stereo unspecified)	0.4223
O=C(Cc1ccccc1F)N1CCC[C@@H]1Cn1c(=O)oc2ccccc21	111.4
CN(C)C(=O)CCc1cncc(C2CCCN2Cc2ccccn2)n1 (stereo unspecified)	97.92
O=C(c1cc[nH]n1)N1CCc2ccc(S(=O)(=O)N3CCOCC3)cc2C1	111.1
CC(C)c1nnc2n1CCN(C(=O)c1ccc(Cn3cccc3)cc1)C2	-2.793
CC(C(=O)Nc1cccc(F)c1)N(C)CCN1CCOCC1 (stereo unspecified)	11.62
CNC[C@H]1CC[C@H](c2cc(CN(C)S(=O)(=O)N(C)C)n(C)n2)CC1.Cl	79.31
Cc1csc(C(C#N)C(=O)NCc2cccnc2)n1 (stereo unspecified)	-20.56
CS(=O)(=O)N1CC[C@]2(O)CCN(c3ccnc(N)n3)C[C@@H]2C1	-18.71
